Screening results from PubChem BioAssay.
Gli-Sufu block: Gli-Sufu pathway antagonists, primary screen, luciferase luminescence, Sufu-KO-LIGHT cells, uHTS; inhibition, % at 5 µM; 0.74% of 340,000 active; Sufu-KO-LIGHT fibroblasts, Gli luciferase reporter luminescence;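 active = inhibition above about 55%, limit read from the data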;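 note: 0% = DMSO-treated cells and 100% = wells with medium but no cells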
aSyn 5UTR inh: MLPCN primary screen, SNCA 5' untranslated region; alpha-synuclein 5'UTR reporter, inhibitor activity; inhibition, % (tested at 7.5 µM); 0.82% of 300,000 active; AID 1813, 2009; in the data active = inhibition above about 60%;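 note: H4 neuroglioblastoma cells stably carrying SNCA 5'UTR luciferase fusion; 0% = DMSO wells and 100% = positive control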
TAG inh: inhibitors of triacylglycerol accumulation, primary screen, cell-based, uHTS, fluorescence, H9c2; H9c2 cells, Nile Red lipid (TAG) fluorescence; cells loaded with 200 µM oleic acid; inhibition, % at 12.5 µM; 0.66% of 230,000 active; AID 651582, 2012;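 active = pattern-corrected inhibition of lipid staining of at least 50% with the nuclear-stain viability signal not falling by more than 50%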;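 note: 0% = DMSO wells and 100% = triacsin C control wells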
Jurkat NFkB inh: inhibitors of induced NF-kB luciferase reporter, primary screen, TCR NF-kB activation inhibitor project, cell-based, luminescence, uHTS; inhibition, % at 4 µM; 0.53% of 330,000 active; Jurkat, PMA/ionomycin-induced NF-kB luciferase reporter; in the data active = inhibition above about 50%
697 NFkB inh: inhibitors of PMA/ionomycin-induced NF-kB reporter, 697 cells, primary screen, B-cell NF-kB inhibitor project, cell-based, luminescence, uHTS | 697 B-cell NF-kB luciferase reporter, 16 h | inhibition, % at 4 µM | 0.33% of 330,000 active; in the data active = inhibition above about 35%
Shn3 3UTR inh: reduction of Shn3 3'UTR firefly luciferase signal, primary screen, Schnurri-3 inhibitor project, cell-based, Clone20 osteoblasts, set 2. Clone20 osteoblast Shn3 3'UTR firefly luciferase, 24 h. inhibition, % at 12.5 µM. 0.52% of 360,000 active;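 active = mean inhibition of at least 75% with every replicate also reaching 75%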;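 note: 0% = median of neutral control wells and 100% = pilot-screen positive control compound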
697 NFkB conf: PMA/ionomycin-induced NF-kB reporter inhibitors, 697 retest, confirmation, B-cell NF-kB inhibitor project, cell-based, luminescence, single concentration; shares compounds with 697 NFkB inh; 697 B-cell NF-kB luciferase, 16 h; inhibition, % at 4 µM; 35% of 2,000 active; in the data active = inhibition mostly above about 28%, no sharp cut-off; inactive = mostly below about 22%
* = called active by the depositor; i = inactive; · = no result shown. A selection: hits, their analogues and other compounds. The true share with any hit is near 2.3%.

SMILES	Gli-Sufu block	aSyn 5UTR inh	TAG inh	Jurkat NFkB inh	697 NFkB inh	Shn3 3UTR inh	697 NFkB conf
COc1ccc(C2(CNC(=O)c3ccc(C)cc3)CCOCC2)cc1	3.1	-8.2	-2.2	5.3	4.3	7.4	·
O=C(CN(c1ccccc1)S(=O)(=O)c1ccccc1)Nc1ccc(F)cc1	-12.7	7.6	·	4.9	4.0	-11.5	·
O=C(Nc1ccncc1)c1cc(-c2ccccc2)nc2ccccc12	·	·	25.0	·	·	16.8	·
CCC(=O)N(C1=C(NC)C(=O)c2ccccc2C1=O)C(C)C	-3.9	-0.6	21.2	35.1	51.7*	-18.3	47.1*
Cc1c(C(=O)OCCOc2ccccc2)[nH]c2c1C(=O)CCC2	-70.8	5.3	-16.9	-83.2	-330.8	57.0	-379.9
COc1ccc(N2CCN(C(=O)c3ccc(CNS(=O)(=O)c4ccc(C)cc4)cc3)CC2)cc1	-15.7	11.1	·	9.3	-11.6	23.1	·
c1ccc(CN2C3=NCCN3c3ccccc32)cc1	5.3	-6.1	·	-0.3	-11.4	-29.6	·
CCc1ccccc1NC(=O)CSc1nnc([C@@H]2CCCN2C(=O)OC(C)(C)C)o1	-6.0	-32.2	5.4	-14.6	35.7*	-5.4	16.0
CC(=O)Nc1nc2ccccc2[nH]1	-12.1	-13.3	24.1	-1.9	6.6	6.9	·
CC(=O)NC(c1cccs1)c1cc(F)c2cccnc2c1O (stereo not drawn)	47.5	·	46.5	37.7	-24.5	84.1	·
N[C@@]12CCc3nonc3[C@]1(O)CC(c1ccccc1)=[N+]2[O-]	-0.8	13.2	·	-1.6	8.4	-14.5	·
Cc1ccc2oc(=O)n(Cc3ccc(OC(C)C)cc3)c2c1	-7.5	-1.9	·	-7.9	-6.7	3.1	·
CCOc1cccc(N2C(=O)CC(NNC(=O)c3ccc(Br)o3)C2=O)c1 (stereo not drawn)	7.1	-9.0	10.2	-31.5	-25.2	1.9	·
COc1nc(NCCc2ccc(OC)c(OC)c2)nc(OC)n1	0.5	-12.8	3.9	0.3	10.3	-8.8	·
CCCOc1ccc(/C=N/Nc2ccccc2[N+](=O)[O-])c(O)c1	30.1	62.0*	·	-62.0	-283.6	-11.8	-48.2
COCCN(C(=O)COC(=O)/C=C/c1ccc(C(F)(F)F)cc1)c1c(N)n(Cc2ccccc2)c(=O)[nH]c1=O	-1.9	9.2	6.3	15.1	4.6	-8.6	·
COc1ccc(OC)c(C2CC(=O)c3c([nH]c(C(=O)OCC4CCCO4)c3C)C2)c1 (stereo not drawn)	11.7	-24.3	·	0.3	7.9	15.5	·
O=c1cc(Nc2ccc3c(c2)OCCO3)[nH]c(=O)n1-c1ccc(Cl)cc1	-23.8	-21.7	14.0	-3.5	38.2*	-2.0	23.6
COCCNC(=O)CS(=O)Cc1nc(-c2ccccc2C)oc1C (stereo not drawn)	1.5	-16.5	-3.6	-6.0	7.3	-10.6	·
CCN1CCN(c2ccc(S(=O)(=O)N3CCOCC3)cc2NC(=O)c2ccc(C)cc2C)CC1	1.4	·	15.9	1.4	7.4	-13.2	·
COc1ccc(Nc2nnc(-c3ccc(O)cc3)c3ccccc23)cc1C(N)=O	-6.3	10.0	-0.3	-2.9	39.0*	8.7	22.7
CC1(C)CC(NNCCC#N)=CC(=[N+]2CCCC2)C1	5.1	-25.1	3.0	-5.0	2.8	3.7	·
CC(=O)OC[C@]1(OC(C)=O)C[C@@]23CC[C@H]4[C@@](C)(CCC[C@@]4(C)C(=O)O)[C@@H]2CC[C@@H]1C3	2.2	5.0	-1.3	7.2	10.9	13.2	·
Cc1c(C(=O)NCC(c2ccco2)N2CCCC2)sc2ccccc12 (stereo not drawn)	3.9	·	-12.3	-10.9	-19.2	2.0	·
COc1cccc(NC(=S)Nc2cc(C(=O)O)ccc2N2CC3CC(C2)c2cccc(=O)n2C3)c1 (stereo not drawn)	-3.8	-94.8	-0.9	-21.5	-2.2	-12.7	·
COc1ccc(/C=C2/SC(=S)N(CCCC(=O)Nc3ccc(O)cc3)C2=O)cc1OC	11.7	22.7	·	-18.8	45.1*	-3.2	42.8*
COC(=O)c1ccc(-c2nc3cc(Cl)c(N)cc3s2)cc1	-67.3	29.5	3.1	-138.1	-258.1	34.4	-83.0
